Compound activity: PubChem BioAssay, several laboratories
This is a sample that favours compounds with a hit; in the whole collection about 4.8% have one here.
CSC inhib – cancer stem cell inhibition; 300,000 tested, 1.1% active; inhibition, % at 7.5 µM; cancer stem cell-like cells viability, luminescence; in the data active = inhibition above about 75%; tested in HMLE shEcad cells
Beta cell apopt – beta cell apoptosis inhibition | INS-1E cytokine-induced death, ATP luminescence, 48 h; percent of positive-control rescue, neutral wells zero | protection from apoptosis, % (concentration not given with the values) | 300,000 tested, 0.8% active;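 active = Every replicate reaches about 75%, or at least half do and their mean reaches it too, limit read from the data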;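 note: 0% = cytokine-treated negative control wells and 100% = positive control rescue; higher means more ATP so stronger rescue from cytokine killing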
Calb FLC – affects C. albicans growth with fluconazole. C. albicans CaCi-2 (fluconazole-resistant clinical isolate) + fluconazole, Alamar Blue growth, 48 h. growth inhibition, % (no concentration beside the values). 300,000 tested, 0.57% active;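 active = growth inhibition above about 58% in most replicates, limit read from the data, passing the limit was not always enough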;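 note: all wells also contain fluconazole at 8 µg/ml as a sub-toxic cotreatment; 0% = median of DMSO wells and 100% = median of geldanamycin control wells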
MPTP block – blocks calcium-induced mitochondrial swelling; inhibition, % at 10 µM; 360,000 tested, 1.4% active; isolated mouse mitochondria, Ca2+ swelling absorbance, 30 min;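 active = inhibition of 50% or more, scaled per plate between neutral and stimulator controls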;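 note: 0% = DMSO wells given calcium and 100% = 1 mM EGTA wells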
Mdm2-MdmX inh – inhibitors of human Mdm2/MdmX interaction; inhibition, % at 8 µM; O15151+Q00987; SaOS-2 split-luciferase Mdm2/MdmX complementation, luminescence; 330,000 tested, 3% active;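 active = inhibition of at least 50% at 8 µM in the primary screen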
Target sequence (O15151 whole entry, looked up): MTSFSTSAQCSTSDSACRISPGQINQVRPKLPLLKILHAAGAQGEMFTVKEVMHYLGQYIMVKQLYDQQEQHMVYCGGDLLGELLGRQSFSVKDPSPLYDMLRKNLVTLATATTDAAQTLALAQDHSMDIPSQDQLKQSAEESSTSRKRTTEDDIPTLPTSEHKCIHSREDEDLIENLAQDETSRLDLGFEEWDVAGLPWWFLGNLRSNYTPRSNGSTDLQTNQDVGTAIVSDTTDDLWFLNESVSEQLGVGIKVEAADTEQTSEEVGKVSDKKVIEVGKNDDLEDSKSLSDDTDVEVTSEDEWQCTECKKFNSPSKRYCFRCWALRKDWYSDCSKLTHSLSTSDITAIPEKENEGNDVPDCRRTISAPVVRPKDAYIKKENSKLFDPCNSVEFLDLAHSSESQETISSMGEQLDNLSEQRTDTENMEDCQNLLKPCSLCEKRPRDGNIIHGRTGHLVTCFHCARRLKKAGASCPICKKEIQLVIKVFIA
Target sequence (Q00987 whole entry, looked up): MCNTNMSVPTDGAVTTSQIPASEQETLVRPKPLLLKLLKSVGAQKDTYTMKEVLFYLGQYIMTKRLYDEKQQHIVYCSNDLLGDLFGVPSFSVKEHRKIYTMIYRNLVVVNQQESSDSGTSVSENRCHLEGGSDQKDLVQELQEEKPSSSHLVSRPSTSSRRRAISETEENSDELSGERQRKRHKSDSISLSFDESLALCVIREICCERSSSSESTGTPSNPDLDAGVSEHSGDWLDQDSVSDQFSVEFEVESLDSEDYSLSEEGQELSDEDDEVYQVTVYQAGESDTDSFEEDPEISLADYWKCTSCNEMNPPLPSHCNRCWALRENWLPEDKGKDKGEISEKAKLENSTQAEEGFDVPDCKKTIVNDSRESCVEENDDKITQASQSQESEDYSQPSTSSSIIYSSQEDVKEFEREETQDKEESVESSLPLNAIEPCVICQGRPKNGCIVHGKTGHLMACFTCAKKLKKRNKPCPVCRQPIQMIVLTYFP
* = called active by the depositor; ? = inconclusive; nt = no result shown.

SMILES | CSC inhib | Beta cell apopt | Calb FLC | MPTP block | Mdm2-MdmX inh
Cn1cccc1-c1cc(C(=O)N/N=C/c2ccc([N+](=O)[O-])cc2)[nH]n1 | 9 | 15 | -12 | 0 | 41
COc1c(C(=O)Nc2ccc(Br)cn2)ccc2ccccc12 | 15 | -1 | 3 | 1 | -77
COc1ccc2c(c1OC)C(CC(C)=O)N1CCc3cc4c(cc3C1C2=O)OCO4 (stereo unspecified) | nt | nt | nt | 0 | nt
CC(=O)[C@@]1(O)C(C)CC2C3C=C(C)C4=Cc5c(cnn5-c5ccccc5)C[C@]4(C)C3C(O)C[C@@]21C (stereo partly specified) | 100* | -2 | nt | 0 | nt
COC(=O)Cc1cc(=O)n2[nH]c(C)nc2n1 | 1 | -7 | 3 | -1 | 13
O=C(N/N=C/c1ccccc1O)c1ccc2c(c1)OCO2 | 30 | 95* | 14 | 0 | 13
CC[n+]1c(C)sc2c3ccsc3ccc21 | -6 | -17 | 7 | 0 | -10
CC(=O)Nc1cncc(-c2cccc(S(C)(=O)=O)c2)n1 | nt | nt | nt | -1 | nt
O=C(Nc1cnn(C23CC4CC(CC(C4)C2)C3)c1)c1cc(-c2ccccc2)on1 | 81* | 14 | 20 | 11 | -13
CCOC(=O)C1=C(C)NC(C)=C(C(=O)OCC)C1c1cccc([N+](=O)[O-])c1 | nt | nt | nt | 3 | nt
c1cncc(-c2nnc(-c3cccnc3)nn2)c1 | 10 | 108* | 21 | 2 | 33
CCN1C/C(=C/c2ccc(N3CCOCC3)cc2)C(=O)/C(=C/c2ccc(N3CCOCC3)cc2)C1 | 103* | 6 | 1 | 3 | nt
Cn1c(O)c(/C=C2\C=Nc3ccccc32)sc1=Nc1ccc(C(=O)O)cc1 | 7 | -7 | 13 | 2 | 35
CC(NNC(=S)N1CCCCCC1)c1ccc2ccccc2n1 (stereo unspecified) | nt | nt | nt | -1 | nt
COc1ccc(-c2cc(-c3c(O)c(OC)c4occc4c3OC)[nH]n2)cc1 | 28 | nt | 102* | 12 | 37
COc1ccc(OC)c(/C=C/C(=O)Nc2ccc(OC)nc2)c1 | 24 | -2 | 113* | -1 | -3
Cc1ccc(NC(=O)Nc2ccc3c(c2)CCC3)cc1 | 18 | 4 | 2 | 1 | -27
Cc1nc(NS(=O)(=O)c2cccs2)c2c3c(sc2n1)CCC3 | -7 | nt | ? | -1 | 2
O=C(NCc1cccnc1)c1ccc(Cn2c(=S)[nH]c3ccc(Br)cc3c2=O)cc1 | 4 | 98* | -4 | -2 | 17
O=C(O)c1ccc(Cn2c(SCc3cc(=O)n4cc(Br)ccc4n3)nc3ccsc3c2=O)cc1 | 8 | 1 | 112* | nt | -11
O=C(CCC(=O)N1CCN(c2ccc(O)cc2)CC1)c1ccc(Br)cc1 | 101* | 5 | ? | nt | -13
COC(=O)C[C@@H]1CC[C@H](NC(=O)CC2CC2)[C@@H](CO)O1 | nt | nt | nt | 0 | nt
CC(C(=O)NC1CCCC1)n1c(-c2ccccn2)nc2ccccc21 (stereo unspecified) | nt | nt | nt | 1 | nt
CCCCCCCCCCCC1=C(O)C(=O)C=C(O)C1=O | -9 | -3 | 92* | 3 | nt
Oc1ccc(-c2cnc(-c3ccc(O)cc3)nc2)cc1 | 98* | -6 | -4 | 0 | -122
SMILES | CSC inhib | Beta cell apopt | Calb FLC | MPTP block | Mdm2-MdmX inh
CC1=CC(C)(C)N(S(=O)(=O)c2ccc(F)cc2)c2ccccc21 | nt | -3 | 13 | 2 | 31
COc1ccc([C@@H](C)NC(=O)c2ccc3oc(C(C)C)nc3c2)cc1 | -5 | -2 | -10 | 0 | -14
CCN(C(=O)COC(=O)C1CC1)c1c(N)n(Cc2ccccc2)c(=O)[nH]c1=O | -13 | 1 | nt | 0 | 9
COc1cccc(NC(=O)CN2C(=O)NC(c3ccccc3)(c3ccccc3)C2=O)c1 | -10 | 6 | 7 | 3 | -16
Cn1cc(CN2CCCC(C(=O)Nc3ccc(-c4cccc(F)c4)cc3)C2)cn1 (stereo unspecified) | 24 | 16 | 22 | 9 | 37
C=CCn1c(O)c(N=Nc2ccccc2O)c2ccccc21 | 96* | -4 | nt | 3 | 30
COc1ccc(-c2nn(-c3ccccc3)cc2/C=C2/SC(=S)N(CCC(=O)O)C2=O)c(C)c1 | 85* | 5 | 51 | 1 | 13
Cc1onc(-c2c(Cl)cccc2Cl)c1C(=O)N1CCN(Cc2ccccc2)CC1 | 3 | -3 | 0 | -2 | 16
C/C(=N\NC(=O)c1ccc(O)cc1)c1cccc(NC(=O)c2ccccc2C)c1 | 23 | -3 | 10 | 1 | 31
Cc1cccc(Cc2cnc(N3C(=N)SC(C)C3=O)s2)c1 (stereo unspecified) | 56 | 3 | 94* | 2 | 34
